Drawing on PubChem BioAssay (NCI), this text covers growth inhibition for 39 molecules.

The panel holds about 79,000 compounds, 15% with a hit somewhere; the sample as a whole holds those more often. A number with no mark means an inactive call. Activity calls are given as the source filed them. Cut-off read from the data, not from the text of the source: active = growth inhibition above about 70%; inactive = the rest.

One assay in a line: NCI Yeast Anticancer Drug Screen. Data for the bub3 strain (AID 167). To be noted: S. cerevisiae bub3 mutant strain, at 50.0 µM, stronger effect = higher value. In outline: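 Steps: expose the mutant yeast strain to compound; grow alongside vehicle-treated cultures; measure growth; express inhibition against the vehicle cultures.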
For `CCCc1cc(C(=O)OCC)cc(CCC)c1O`, the growth inhibition is 96.7% (active).
On the same count and under the same terms, with `CC(C)[N+]([O-])(CCCNc1c2ccccc2nc2cccc([N+](=O)[O-])c12)C(C)C` the figure was 11.9%; with `COc1cc2c3c(cccc3c1)C(=O)N(CCN(C)C)C2=O`, -34%; with `NC(=O)NN=C(CS)CS`, 27.4%.
As to `Cc1ccc(NC(=O)/C(Cl)=C(\Cl)C(=O)O)cc1C`, the growth inhibition is 99.5% (active).
Same read-out and setting: the figure for `CCN(CC)CC[n+]1ccc2c(C)c3[nH]c4ccc(O)cc4c3c(C)c2c1` is -14.8%; for `CC(CC(C)(C)[N+](C)(C)C)[N+](C)(C)C` (stereo not drawn) it is 95.7% (active).
On the same count and under the same terms, the figure for `COc1ccc(OC)c2cc3ccccc3cc12` is 89.7% (active).
As to `Nc1ncncc1C(C1=C(O)COC1=O)C1=C(O)COC1=O`, the growth inhibition was -6.55%.
Same read-out and setting: with `CSC1=NNC(SC)=NN1` the figure was 68.8%; with `Cc1c(Cl)ccc2c1S(=O)(=O)c1cccc(Cl)c1-2`, 81.3% (active).
Same read-out and setting: the figure for `[O-][n+]1c2ccc(O)cc2nc2ccc(Cl)cc21` is 78.8% (active).
`COc1ccc2ccc3ccccc3c2c1C=O`: the growth inhibition is -11.7%.
In the case of `Nc1ccc2c(c1)C(=O)c1cccc(N)c1C2=O`, the growth inhibition was 57.1%.
On the same count and under the same terms, the figure for `O=C(c1ccc(Cl)cc1Cl)C(Cl)Cl` is 88.8% (active); for `COc1cc(C(=O)/C=C/c2ccccc2O)ccc1O` it is 94.2% (active).
The same measure, in the same setting: with `O=Cc1cccc2ccc3ccccc3c12` the figure was 98.7% (active).
As for `O=C(Nc1ccc(Cl)cc1)OCC#CCCl`, the growth inhibition was 18.1%.
Still for that read-out and setting: the figure for `Cn1ccnc1Oc1ccc(Cl)cc1` is 38.1%.
The same measure, in the same setting: with `c1ccc2c(c1)C(=NCCCN1CCCCCC1)c1cccn1-2` the figure was 94.9% (active); with `C/C(=N\O)C1CC2C=C(C#N)C1N(Cc1ccccc1)C2` (stereo not drawn), 10.7%.
On to `O=[N+]([O-])C(=C(Sc1ccccc1)Sc1ccccc1)C(Cl)=C(Cl)Cl`, for which the growth inhibition was 60.2%.
For `CCCCCCCCCC/C=C\C(=O)O`, the growth inhibition is 85.8% (active).
For `COc1ccc(N=C2C(=O)Nc3ccc(Br)cc32)cc1`, the growth inhibition is 82.4% (active).
Still for that read-out and setting: with `COc1ccccc1C(=O)OCC1CCCN2CCCCC12` (stereo not drawn) the figure was 90.8% (active); with `CC(C)(Br)C(=O)/C=C/c1ccc(Cl)c(Cl)c1`, 78.9% (active); with `Nc1ccccc1CC(O)C(=O)O` (stereo not drawn), 83.8% (active).
`CC(=O)N/N=C/C(C)(C)C(C)(C)/C=N/NC(C)=O`: the growth inhibition was 35.4%.
As to `CN(C)c1nc2sc3c(c2c(=O)o1)CCCC3`, the growth inhibition is 75.2% (active).
Regarding `CC(C)OC(=O)Oc1ccccc1OC(=O)OC(C)C`, the growth inhibition is 15.7%.
For `Cc1ccc(N)c(S)c1`, the growth inhibition is 81.5% (active).
Same read-out and setting: with `O=C(O)c1ccccc1NC(=S)c1ccccc1` the figure was 17.4%.
Same read-out and setting: the figure for `COC(=O)c1ccc(NCC2=CC(=O)C=CC2=O)cc1O` is 91.1% (active); for `NC(N)=N/N=C\c1c2ccccc2cc2ccccc12` it is 21%.
As for `COC(=O)CSSCc1ccc([N+](=O)[O-])cc1`, the growth inhibition is 96% (active).
Still for that read-out and setting: the figure for `CCS(=O)(=O)c1ccc(/C=C/C=N/NC(=S)NCC(C)C)cc1` is 39.1%; for `N#CC(C(=O)Nc1ccccc1)C1=C(Cl)C(=O)c2ccccc2C1=O` (stereo not drawn) it is 92% (active); for `C[C@H](CCC(=O)NN)[C@H]1CC[C@H]2[C@@H]3CC[C@@H]4C[C@H](O)CC[C@]4(C)[C@H]3CC[C@]12C` it is 89.2% (active).
Regarding `CC[n+]1ccc2c(C)c3[nH]c4ccc(O)cc4c3c(C)c2c1`, the growth inhibition was 5.2%.

Still in this assay, the particulars now being: S. cerevisiae bub3 mutant strain, at 100.0 µM, stronger effect = higher value.
In the case of `CCCc1cc(C(=O)OCC)cc(CCC)c1O`, the growth inhibition is 97% (active).
On the same count and under the same terms, with `CC(C)[N+]([O-])(CCCNc1c2ccccc2nc2cccc([N+](=O)[O-])c12)C(C)C` the figure was 98% (active); with `COc1cc2c3c(cccc3c1)C(=O)N(CCN(C)C)C2=O`, -4%; with `NC(=O)NN=C(CS)CS`, 56%.
As to `Cc1ccc(NC(=O)/C(Cl)=C(\Cl)C(=O)O)cc1C`, the growth inhibition was 99% (active).
On the same count and under the same terms, with `CCN(CC)CC[n+]1ccc2c(C)c3[nH]c4ccc(O)cc4c3c(C)c2c1` the figure was 2%.
Regarding `CC(CC(C)(C)[N+](C)(C)C)[N+](C)(C)C` (stereo not drawn), the growth inhibition was -1%.
As to `COc1ccc(OC)c2cc3ccccc3cc12`, the growth inhibition is 32%.
With `Nc1ncncc1C(C1=C(O)COC1=O)C1=C(O)COC1=O`, the growth inhibition is -8%.
On the same count and under the same terms, with `CSC1=NNC(SC)=NN1` the figure was 99% (active); with `Cc1c(Cl)ccc2c1S(=O)(=O)c1cccc(Cl)c1-2`, -18%.
The same measure, in the same setting: with `[O-][n+]1c2ccc(O)cc2nc2ccc(Cl)cc21` the figure was 59%.
Consider `COc1ccc2ccc3ccccc3c2c1C=O`, for which the growth inhibition was 76% (active).
The same measure, in the same setting: the figure for `Nc1ccc2c(c1)C(=O)c1cccc(N)c1C2=O` is 87% (active).
On the same count and under the same terms, with `O=C(c1ccc(Cl)cc1Cl)C(Cl)Cl` the figure was 97% (active); with `COc1cc(C(=O)/C=C/c2ccccc2O)ccc1O`, 98% (active).
Same read-out and setting: with `O=Cc1cccc2ccc3ccccc3c12` the figure was 97% (active).
Consider `O=C(Nc1ccc(Cl)cc1)OCC#CCCl`, for which the growth inhibition was 1%.
Still for that read-out and setting: the figure for `Cn1ccnc1Oc1ccc(Cl)cc1` is 97% (active).
On the same count and under the same terms, with `c1ccc2c(c1)C(=NCCCN1CCCCCC1)c1cccn1-2` the figure was 97% (active); with `C/C(=N\O)C1CC2C=C(C#N)C1N(Cc1ccccc1)C2` (stereo not drawn), -5%; with `O=[N+]([O-])C(=C(Sc1ccccc1)Sc1ccccc1)C(Cl)=C(Cl)Cl`, 50%.
Still for that read-out and setting: the figure for `CCCCCCCCCC/C=C\C(=O)O` is 97% (active); for `COc1ccc(N=C2C(=O)Nc3ccc(Br)cc32)cc1` it is 50%; for `COc1ccccc1C(=O)OCC1CCCN2CCCCC12` (stereo not drawn) it is 97% (active).
On to `CC(C)(Br)C(=O)/C=C/c1ccc(Cl)c(Cl)c1`, for which the growth inhibition is -2%.
On to `Nc1ccccc1CC(O)C(=O)O` (stereo not drawn), for which the growth inhibition was 92% (active).
On the same count and under the same terms, the figure for `CC(=O)N/N=C/C(C)(C)C(C)(C)/C=N/NC(C)=O` is 16%.
Same read-out and setting: with `CN(C)c1nc2sc3c(c2c(=O)o1)CCCC3` the figure was 69%; with `CC(C)OC(=O)Oc1ccccc1OC(=O)OC(C)C`, 9%.
For `Cc1ccc(N)c(S)c1`, the growth inhibition is 98% (active).
On to `O=C(O)c1ccccc1NC(=S)c1ccccc1`, for which the growth inhibition is 70% (active).
`COC(=O)c1ccc(NCC2=CC(=O)C=CC2=O)cc1O`: the growth inhibition was 93% (active).
Same read-out and setting: with `NC(N)=N/N=C\c1c2ccccc2cc2ccccc12` the figure was 75% (active); with `COC(=O)CSSCc1ccc([N+](=O)[O-])cc1`, 97% (active).
On the same count and under the same terms, with `CCS(=O)(=O)c1ccc(/C=C/C=N/NC(=S)NCC(C)C)cc1` the figure was 8%; with `N#CC(C(=O)Nc1ccccc1)C1=C(Cl)C(=O)c2ccccc2C1=O` (stereo not drawn), 95% (active).
On to `C[C@H](CCC(=O)NN)[C@H]1CC[C@H]2[C@@H]3CC[C@@H]4C[C@H](O)CC[C@]4(C)[C@H]3CC[C@]12C`, for which the growth inhibition was -3%.
As for `CC[n+]1ccc2c(C)c3[nH]c4ccc(O)cc4c3c(C)c2c1`, the growth inhibition is 15%.
